According to PubChem BioAssay (NCATS):
Values without a mark were called inactive. Activity calls are given as the source filed them. Calls follow the shape of the dose curve; as a rule, active = well fitted activation curve with a large enough effect; inconclusive = small, poorly fitted or top-dose-only effect; inactive = no such curve, though single readings can be large or run the other way.

molecular target: Parathyroid hormone/parathyroid hormone-related peptide receptor (Homo sapiens) (UniProt Q03431); test: qHTS for PTHR1 Agonists: Optimization Screen against the NCGC LOPAC library (AID 1347079); conditions: HEK293 GP2 PTHR1 GloSensor cAMP luminescence, 1 h; series mostly up to 57.1 µM; activation: at the top concentration; as to activation: 0% is about no effect
From the text: The goal of the proposed studies is to discover new compounds that act as potent agonists on the parathyroid hormone receptor type-1 (PTHR1). The PTHR1 plays critical roles in maintaining blood calcium and phosphate levels, as well as in controlling bone remodeling. PTHR1 agonists could thus be useful for treating diseases such as hypoparathyroidism and osteoporosis. In the former disease, an agonist drug would help maintain normal blood calcium and phosphate levels under conditions of parathyroid hormone deficiency. In the latter disease, an agonist drug would stimulate new bone formation and thus reduce the risk of fracture, under conditions of bone fragility, as occurs in aging. We performed an optimization assay of the quantitative high-throughput screening (qHTS) for the parathyroid hormone receptor type-1 (PTHR1) against the NCGC LOPAC library collection of […] compounds using a unique HEK-293-derived cell line (GP2) that expresses the PTHR1 and a GloSensor cAMP reporter construct. Increase in signal (activation / agonist) is the desired outcome for compounds of interest. NIH Chemical Genomics Center [NCGC] NIH Molecular Libraries Probe Production Centers Network [MLPCN] MLPCN Grant: P01 DK011794 Assay Submitter (PI): Thomas Gardella PhD, Massachusetts General Hospital
Reagents / Controls: M-PTH (1-15) peptide hormone fragments was provided by the assay provider and was used as a control. Column 1 was treated with M-PTH titration (1:2 dilution) beginning with a final concentration of 10uM. Column 2 was treated with M-PTH final concentration of 10uM. Columns 3 and 4 were treated with DMSO only to assess background and noise signal. Assay Steps: Four microLiter of cells suspension was dispensed in a 1536-well assay plate at a final density of 3000 cells/well. The plates were incubated overnight, after which 4uL of 0.5mM of BloTium Luciferin plus 0.5mM IBMX was added. Next, the plate was incubated at 37C for 1hr before 23nL of compound (at various final concentrations from 40uM to 0.32uM) and control were added using a 1536-well array Kalypsys pin-tool. The treated plates were again incubated at 37C for another hour. Luminescence signal was obtained using the PerkinElmer ViewLux plate reader after 15min or room temperature incubation.
Potency is read from the fitted curve at half-maximal effect.

Sequence of Parathyroid hormone/parathyroid hormone-related peptide receptor (Homo sapiens) (Q03431 whole entry, looked up): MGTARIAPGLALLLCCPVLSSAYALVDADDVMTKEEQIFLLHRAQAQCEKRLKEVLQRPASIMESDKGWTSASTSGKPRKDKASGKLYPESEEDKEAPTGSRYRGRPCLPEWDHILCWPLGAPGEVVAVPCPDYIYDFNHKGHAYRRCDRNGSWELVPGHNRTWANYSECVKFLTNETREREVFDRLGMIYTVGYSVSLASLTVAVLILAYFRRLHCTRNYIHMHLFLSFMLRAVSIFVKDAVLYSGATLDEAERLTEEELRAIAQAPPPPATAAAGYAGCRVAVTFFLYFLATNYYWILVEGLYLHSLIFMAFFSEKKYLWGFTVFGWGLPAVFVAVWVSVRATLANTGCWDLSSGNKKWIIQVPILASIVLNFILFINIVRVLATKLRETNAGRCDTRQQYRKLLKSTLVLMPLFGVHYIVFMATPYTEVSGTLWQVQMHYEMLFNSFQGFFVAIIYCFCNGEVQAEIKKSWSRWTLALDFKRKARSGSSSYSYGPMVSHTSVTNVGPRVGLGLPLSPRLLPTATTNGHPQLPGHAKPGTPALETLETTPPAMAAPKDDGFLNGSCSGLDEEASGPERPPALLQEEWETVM

| Structure (SMILES) | activation [%] | Potency |
| --- | --- | --- |
| Nc1nc(SCc2ccc([N+](=O)[O-])cc2)c2ncn([C@@H]3O[C@H](CO)[C@@H](O)[C@H]3O)c2n1 | 20.1 |  |
| N[C@@H](CC(=O)O)C(=O)O | -33.1 |  |
| COc1ccc(/C=C/C(=O)Nc2ccccc2C(=O)O)cc1OC | -25.9 |  |
| COc1ccc(NC(=O)/C=C/c2ccc(Cl)cc2)cc1 | -36.6 |  |
| NCCCCC(=O)O | 3.01 |  |
| CN(C)CCCO[C@@H]1[C@H]2OC(C)(C)O[C@H]2O[C@@H]1[C@H](O)CO | 9.68 |  |
| c1cnc2c(c1)ccc1cccnc12 | -14.3 |  |
| O=C(O)c1cc(=O)c2ccccc2[nH]1 | -7.46 |  |
| O=C1NC(=O)/C(=C/c2ccc(-c3ccc(F)cc3O)o2)S1 | 20.4 |  |
| O=[N+]([O-])c1ccc2c(c1)S(=O)(=O)C=C2 | -16 |  |
| Cc1ccc(S(=O)(=O)/C=C/C#N)cc1 | -10.9 |  |
| C[C@@H](CN1CCC(Cc2ccccc2)CC1)[C@@H](O)c1ccc(O)cc1 | -34.5 |  |
| O=C1NC(=O)/C(=C/c2ccc3nccnc3c2)S1 | 31 |  |
| COc1cccc(OC)c1OCCNCC1COc2ccccc2O1 (stereo not given) | 10.9 |  |
| CN(C)c1ccc(/C=C2\C(=O)Nc3ccccc32)cc1 | 13.6 |  |
| CCOC(=O)C1=C(C)NC(C)=C(C(=O)OCC)C1c1c(F)c(F)c(F)c(F)c1F | -9.33 |  |
| CCNC(=O)[C@H]1O[C@@H](n2cnc3c(N)nc(NCCc4ccc(CCC(=O)O)cc4)nc32)[C@H](O)[C@@H]1O | 47.8 |  |
| N#C/C(=C\c1ccc(O)c(O)c1)C(=O)c1ccc(O)c(O)c1 | -1 |  |
| CC(C)CC(NP(=O)(O)O[C@@H]1O[C@@H](C)[C@H](O)[C@@H](O)[C@H]1O)C(=O)NC(Cc1c[nH]c2ccccc12)C(=O)O (stereo not given in full) | -7.41 |  |
| NC(CCCP(=O)(O)O)C(=O)O (stereo not given) | 17.2 |  |

| Structure (SMILES) | activation [%] | Potency |
| --- | --- | --- |
| CC(=O)/C=C1\C(=O)N(C)c2ccccc21 | -29.1 |  |
| O=C(O)CC1CC(c2ccccc2)=NO1 (stereo not given) |  | 10.6 µM (active) |
| COc1cc(C(O)CO)ccc1OS(=O)(=O)O (stereo not given) | -20.7 |  |
| COc1ccc2c(c1)CCC1C2CC[C@@]2(C)C1CC[C@@H]2NCCCCCCN1C(=O)CCC1=O (stereo not given in full) | -29.9 |  |
| C=CC(N)CCC(=O)O (stereo not given) | 3.92 |  |
| CN(C)c1nc2c(Br)c(Br)c(Br)c(Br)c2[nH]1 | 29.7 |  |
| Cc1ccc(O)c(N=Nc2ccccc2)n1 | -27.6 |  |
| O=Nc1ccc2oc(=O)ccc2c1 | -3.4 |  |
| CCCCCCCCCCCCCCCCCCNC(=O)OCC(COP(=O)([O-])OCC[n+]1ccsc1)OC (stereo not given) | 4.14 |  |
| COc1ccccc1CNCCCCCCNCCCCCCCCNCCCCCCNCc1ccccc1OC | -21.5 |  |
| N#C/C(=C\c1ccc(-c2cc(Cl)ccc2Cl)o1)C(=O)Nc1cccc2ncccc12 | -16.8 |  |
| O=C(O)c1cc(=O)c2c(Cl)cc(Cl)cc2[nH]1 | -34.7 |  |
| CCCCC/C=C\CC(O)/C=C/c1cccc(CC(O)CCCCO)n1 (stereo not given) | 3.27 |  |
| CN1CCC[C@H]1c1cccnc1 | 25.1 |  |
| CC1CN(S(=O)(=O)c2cccc3cnccc23)CCN1 (stereo not given) | -28.3 |  |
| CCOC(=O)N1CCN(/[N+]([O-])=N/Oc2ccc([N+](=O)[O-])cc2[N+](=O)[O-])CC1 | -26.7 |  |
| CSc1ccccc1N1CCN(CCCCCC(=O)NC2CCCc3ccccc32)CC1 (stereo not given) | 16.3 |  |
| CN(C)c1nc(N)c(C(=O)N=C(N)N)nc1Cl | 4.36 |  |
| Nc1nc(Cl)nc2c1ncn2[C@@H]1O[C@H](COP(=O)(O)OP(=O)(O)OP(=O)(O)O)[C@@H](O)[C@H]1O | -33.9 |  |
| CCCCCCCCc1ccc(-c2ccc(C(=O)O)cc2)cc1 | -19.4 |  |
